# According to the supplement of paper PMC4466140:
# Columns and labels:
# Assay in all cases: SPOT peptide array binding signal intensity (averaged, normalized) (arbitrary units (background-subtracted, floor 0; scale differs between SH3 domains)); higher = stronger binding of the SH3 domain to the peptide
# AgAbp1 = target: AgAbp1
# How it was run: (§1)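 Peptides were synthetic 15-mers on cellulose membranes, with every cysteine replaced by serine. They were incubated overnight at 4°C with GST-SH3 domains from four yeast species at 10 μg/ml in TBS-based blocking buffer. Binding signal, the replicate-averaged normalized and background-subtracted spot intensity, is in arbitrary units that differ between domains.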
# AgBbc1 = target: AgBbc1
# How it was run: as §1
# AgBem1-D1 = target: AgBem1-D1
# How it was run: as §1
# AgBzz1-D1 = target: AgBzz1-D1
# How it was run: as §1
# AgBzz1-D2 = target: AgBzz1-D2
# How it was run: as §1
# AgCyk3 = target: AgCyk3
# How it was run: as §1
# AgFus1 = target: AgFus1
# How it was run: as §1
# AgHof1 = target: AgHof1
# How it was run: as §1
# AgHse1 = target: AgHse1
# How it was run: as §1
# AgLsb1 = target: AgLsb1
# How it was run: as §1
# AgLsb4 = target: AgLsb4
# How it was run: as §1
# AgMyo5 = target: AgMyo5
# How it was run: as §1
# AgNbp2 = target: AgNbp2
# How it was run: as §1
# AgRvs167 = target: AgRvs167
# How it was run: as §1
# AgSho1 = target: AgSho1
# How it was run: as §1
# AgSla1-D1-D2 = target: AgSla1-D1-D2
# How it was run: as §1
# AgSla1-D3 = target: AgSla1-D3
# How it was run: as §1
# CaAbp1-D1 = target: CaAbp1-D1
# How it was run: as §1
# CaAbp1-D2 = target: CaAbp1-D2
# How it was run: as §1
# CaBbc1 = target: CaBbc1
# How it was run: as §1
# CaBem1-D1 = target: CaBem1-D1
# How it was run: as §1
# CaBzz1-D1 = target: CaBzz1-D1
# How it was run: as §1
# CaBzz1-D2 = target: CaBzz1-D2
# How it was run: as §1
# CaCyk3 = target: CaCyk3
# How it was run: as §1
# CaFus1 = target: CaFus1
# How it was run: as §1
# CaHof1 = target: CaHof1
# How it was run: as §1
# CaHse1 = target: CaHse1
# How it was run: as §1
# CaLsb1 = target: CaLsb1
# How it was run: as §1
# CaLsb4 = target: CaLsb4
# How it was run: as §1
# CaMyo5 = target: CaMyo5
# How it was run: as §1
# CaNbp2 = target: CaNbp2
# How it was run: as §1
# CaRvs167 = target: CaRvs167
# How it was run: as §1
# CaRvs167-3 = target: CaRvs167-3
# How it was run: as §1
# CaSho1 = target: CaSho1
# How it was run: as §1
# CaSla1-D1-D2 = target: CaSla1-D1-D2
# How it was run: as §1
# CaSla1-D3 = target: CaSla1-D3
# How it was run: as §1
# ScAbp1 = target: ScAbp1
# How it was run: as §1
# ScBbc1 = target: ScBbc1
# How it was run: as §1
# ScBem1-D1 = target: ScBem1-D1
# How it was run: as §1
# ScBzz1-D1 = target: ScBzz1-D1
# How it was run: as §1
# ScBzz1-D2 = target: ScBzz1-D2
# How it was run: as §1
# ScCyk3 = target: ScCyk3
# How it was run: as §1
# ScFus1 = target: ScFus1
# How it was run: as §1
# ScHof1 = target: ScHof1
# How it was run: as §1
# ScHse1 = target: ScHse1
# How it was run: as §1
# ScLsb1 = target: ScLsb1
# How it was run: as §1
# ScLsb2 = target: ScLsb2
# How it was run: as §1
# ScLsb3 = target: ScLsb3
# How it was run: as §1
# ScLsb4 = target: ScLsb4
# How it was run: as §1
# ScMyo3 = target: ScMyo3
# How it was run: as §1
# ScMyo5 = target: ScMyo5
# How it was run: as §1
# ScNbp2 = target: ScNbp2
# How it was run: as §1
# ScPex13 = target: ScPex13
# How it was run: as §1
# ScRvs167 = target: ScRvs167
# How it was run: as §1
# ScSho1 = target: ScSho1
# How it was run: as §1
# ScSla1-D1-D2 = target: ScSla1-D1-D2
# How it was run: as §1
# ScSla1-D3 = target: ScSla1-D3
# How it was run: as §1
# SpAbp1-D1 = target: SpAbp1-D1
# How it was run: as §1
# SpBbc1 = target: SpBbc1
# How it was run: as §1
# SpBzz1-D1 = target: SpBzz1-D1
# How it was run: as §1
# SpBzz1-D2 = target: SpBzz1-D2
# How it was run: as §1
# SpCyk3 = target: SpCyk3
# How it was run: as §1
# SpHof1 = target: SpHof1
# How it was run: as §1
# SpHof1-2 = target: SpHof1-2
# How it was run: as §1
# SpHof1-3 = target: SpHof1-3
# How it was run: as §1
# SpHse1 = target: SpHse1
# How it was run: as §1
# SpLsb1 = target: SpLsb1
# How it was run: as §1
# SpLsb4 = target: SpLsb4
# How it was run: as §1
# SpMyo1 = target: SpMyo1
# How it was run: as §1
# SpNbp2 = target: SpNbp2
# How it was run: as §1
# SpPex13 = target: SpPex13
# How it was run: as §1
# SpRvs167 = target: SpRvs167
# How it was run: as §1
# SpSla1-D1-D2 = target: SpSla1-D1-D2
# How it was run: as §1
# SpSla1-D3 = target: SpSla1-D3
# How it was run: as §1
binder,measurement,setting,value
RTRRRPPPPPIPSTQ,SPOT peptide array binding signal intensity,AgAbp1,334
same,SPOT peptide array binding signal intensity,AgBbc1,531
same,SPOT peptide array binding signal intensity,AgBem1-D1,308
same,SPOT peptide array binding signal intensity,AgBzz1-D1,3430
same,SPOT peptide array binding signal intensity,AgBzz1-D2,1460
same,SPOT peptide array binding signal intensity,AgCyk3,2
same,SPOT peptide array binding signal intensity,AgFus1,87
same,SPOT peptide array binding signal intensity,AgHof1,256
same,SPOT peptide array binding signal intensity,AgHse1,91
same,SPOT peptide array binding signal intensity,AgLsb1,370
same,SPOT peptide array binding signal intensity,AgLsb4,136
same,SPOT peptide array binding signal intensity,AgMyo5,339
same,SPOT peptide array binding signal intensity,AgNbp2,2690
same,SPOT peptide array binding signal intensity,AgRvs167,99.3
same,SPOT peptide array binding signal intensity,AgSho1,27
same,SPOT peptide array binding signal intensity,AgSla1-D1-D2,23
same,SPOT peptide array binding signal intensity,AgSla1-D3,735
same,SPOT peptide array binding signal intensity,CaAbp1-D1,748
same,SPOT peptide array binding signal intensity,CaAbp1-D2,1060
same,SPOT peptide array binding signal intensity,CaBbc1,965
same,SPOT peptide array binding signal intensity,CaBem1-D1,124
same,SPOT peptide array binding signal intensity,CaBzz1-D1,7320
same,SPOT peptide array binding signal intensity,CaBzz1-D2,4870
same,SPOT peptide array binding signal intensity,CaCyk3,53.5
same,SPOT peptide array binding signal intensity,CaFus1,452
same,SPOT peptide array binding signal intensity,CaHof1,0.5
same,SPOT peptide array binding signal intensity,CaHse1,21
same,SPOT peptide array binding signal intensity,CaLsb1,1.25
same,SPOT peptide array binding signal intensity,CaLsb4,1170
same,SPOT peptide array binding signal intensity,CaMyo5,19.8
same,SPOT peptide array binding signal intensity,CaNbp2,1440
same,SPOT peptide array binding signal intensity,CaRvs167,111
same,SPOT peptide array binding signal intensity,CaRvs167-3,22.5
same,SPOT peptide array binding signal intensity,CaSho1,98
same,SPOT peptide array binding signal intensity,CaSla1-D1-D2,2100
same,SPOT peptide array binding signal intensity,CaSla1-D3,391
same,SPOT peptide array binding signal intensity,ScAbp1,114
same,SPOT peptide array binding signal intensity,ScBbc1,511
same,SPOT peptide array binding signal intensity,ScBem1-D1,13.5
same,SPOT peptide array binding signal intensity,ScBzz1-D1,1990
same,SPOT peptide array binding signal intensity,ScBzz1-D2,258
same,SPOT peptide array binding signal intensity,ScCyk3,19
same,SPOT peptide array binding signal intensity,ScFus1,40.5
same,SPOT peptide array binding signal intensity,ScHof1,2
same,SPOT peptide array binding signal intensity,ScHse1,473
same,SPOT peptide array binding signal intensity,ScLsb1,492
same,SPOT peptide array binding signal intensity,ScLsb2,559
same,SPOT peptide array binding signal intensity,ScLsb3,2080
same,SPOT peptide array binding signal intensity,ScLsb4,258
same,SPOT peptide array binding signal intensity,ScMyo3,940
same,SPOT peptide array binding signal intensity,ScMyo5,1490
same,SPOT peptide array binding signal intensity,ScNbp2,3190
same,SPOT peptide array binding signal intensity,ScPex13,318
same,SPOT peptide array binding signal intensity,ScRvs167,1430
same,SPOT peptide array binding signal intensity,ScSho1,894
same,SPOT peptide array binding signal intensity,ScSla1-D1-D2,3110
same,SPOT peptide array binding signal intensity,ScSla1-D3,883
same,SPOT peptide array binding signal intensity,SpAbp1-D1,505
same,SPOT peptide array binding signal intensity,SpBbc1,85.8
same,SPOT peptide array binding signal intensity,SpBzz1-D1,4250
same,SPOT peptide array binding signal intensity,SpBzz1-D2,1520
same,SPOT peptide array binding signal intensity,SpCyk3,1
same,SPOT peptide array binding signal intensity,SpHof1,361
same,SPOT peptide array binding signal intensity,SpHof1-2,53.5
same,SPOT peptide array binding signal intensity,SpHof1-3,340
same,SPOT peptide array binding signal intensity,SpHse1,72.2
same,SPOT peptide array binding signal intensity,SpLsb1,370
same,SPOT peptide array binding signal intensity,SpLsb4,1730
same,SPOT peptide array binding signal intensity,SpMyo1,800
same,SPOT peptide array binding signal intensity,SpNbp2,29.5
same,SPOT peptide array binding signal intensity,SpPex13,26.5
same,SPOT peptide array binding signal intensity,SpRvs167,1250
same,SPOT peptide array binding signal intensity,SpSla1-D1-D2,907
same,SPOT peptide array binding signal intensity,SpSla1-D3,2.5
KMSRSPPRPPSLKII,SPOT peptide array binding signal intensity,AgAbp1,329
same,SPOT peptide array binding signal intensity,AgBbc1,145
same,SPOT peptide array binding signal intensity,AgBem1-D1,707
same,SPOT peptide array binding signal intensity,AgBzz1-D1,85.5
same,SPOT peptide array binding signal intensity,AgBzz1-D2,35
same,SPOT peptide array binding signal intensity,AgCyk3,4
same,SPOT peptide array binding signal intensity,AgFus1,180
same,SPOT peptide array binding signal intensity,AgHof1,17
same,SPOT peptide array binding signal intensity,AgHse1,99
same,SPOT peptide array binding signal intensity,AgLsb1,20
same,SPOT peptide array binding signal intensity,AgLsb4,≤ 0
same,SPOT peptide array binding signal intensity,AgMyo5,10.5
same,SPOT peptide array binding signal intensity,AgNbp2,1350
same,SPOT peptide array binding signal intensity,AgRvs167,4.5
same,SPOT peptide array binding signal intensity,AgSho1,228
same,SPOT peptide array binding signal intensity,AgSla1-D1-D2,25
same,SPOT peptide array binding signal intensity,AgSla1-D3,9.25
same,SPOT peptide array binding signal intensity,CaAbp1-D1,734
same,SPOT peptide array binding signal intensity,CaAbp1-D2,1170
same,SPOT peptide array binding signal intensity,CaBbc1,564
same,SPOT peptide array binding signal intensity,CaBem1-D1,83
same,SPOT peptide array binding signal intensity,CaBzz1-D1,1880
same,SPOT peptide array binding signal intensity,CaBzz1-D2,466
same,SPOT peptide array binding signal intensity,CaCyk3,36
same,SPOT peptide array binding signal intensity,CaFus1,974
same,SPOT peptide array binding signal intensity,CaHof1,0.5
same,SPOT peptide array binding signal intensity,CaHse1,58.5
same,SPOT peptide array binding signal intensity,CaLsb1,2.5
same,SPOT peptide array binding signal intensity,CaLsb4,588
same,SPOT peptide array binding signal intensity,CaMyo5,44.5
